Results on eleven compounds are retold here after PubChem BioAssay (NCATS).

Test [1] deals with Transient receptor potential cation channel subfamily V member 1 (Homo sapiens) (UniProt Q8NER1). In words: HTS Assay for Compounds that Act as Enhancers of the Vanilloid Receptor 1 (AID 488979). Further: 0% is about no effect. The method, boiled down: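 TRPV1-expressing cells loaded with Fluo-8 calcium dye; compounds added and calcium influx read kinetically for 3 min (agonist phase), then capsaicin at EC20 added and read 2 min more for enhancement. Fluorescence ex 480/em 520 nm.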
Chain of Transient receptor potential cation channel subfamily V member 1 (Homo sapiens) (Q8NER1 whole entry, looked up): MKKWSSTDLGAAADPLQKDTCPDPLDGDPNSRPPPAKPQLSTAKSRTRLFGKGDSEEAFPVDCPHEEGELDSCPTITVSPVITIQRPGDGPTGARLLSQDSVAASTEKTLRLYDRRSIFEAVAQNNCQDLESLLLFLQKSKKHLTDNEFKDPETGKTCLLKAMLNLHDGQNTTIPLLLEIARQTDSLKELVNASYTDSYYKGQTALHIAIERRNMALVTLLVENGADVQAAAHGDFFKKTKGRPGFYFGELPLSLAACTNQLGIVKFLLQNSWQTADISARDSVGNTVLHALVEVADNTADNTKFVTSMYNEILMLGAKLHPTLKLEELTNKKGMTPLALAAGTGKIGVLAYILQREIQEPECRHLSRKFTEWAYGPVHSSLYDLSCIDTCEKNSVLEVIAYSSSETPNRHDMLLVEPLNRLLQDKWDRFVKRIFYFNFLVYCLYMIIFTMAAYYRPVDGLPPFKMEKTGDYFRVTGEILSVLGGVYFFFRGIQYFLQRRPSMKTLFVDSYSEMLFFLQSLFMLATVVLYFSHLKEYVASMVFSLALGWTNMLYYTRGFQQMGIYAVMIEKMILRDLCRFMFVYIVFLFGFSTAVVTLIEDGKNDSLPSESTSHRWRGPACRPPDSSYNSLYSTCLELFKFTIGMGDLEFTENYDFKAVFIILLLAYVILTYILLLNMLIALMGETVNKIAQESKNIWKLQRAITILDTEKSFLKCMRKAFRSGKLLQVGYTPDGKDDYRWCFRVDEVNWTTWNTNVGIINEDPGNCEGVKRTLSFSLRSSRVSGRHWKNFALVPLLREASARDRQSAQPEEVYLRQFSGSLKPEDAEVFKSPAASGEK

Test [2] addresses Thyrotropin receptor (Homo sapiens) (UniProt P16473). Kind of test: qHTS Assay for Antagonists of the Thyroid Stimulating Hormone Receptor (AID 488980). Further: series mostly up to about 58 µM; 0% is about no effect. The method, boiled down: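 Readout is cAMP by HTRF competition between cellular cAMP and cAMP-d2 for a cryptate-labelled antibody. Antagonism was assessed in TSHR-transfected HEK293 cells stimulated with 4 nM TSH (EC80, final) in the presence of RO 20-1724.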

The target in test [3] is D(1A) dopamine receptor (Homo sapiens) (UniProt P21728). In words: HTS Assay for Allosteric Agonists of the Human D1 Dopamine Receptor: Primary Screen for Potentiators (AID 488982). Further: 0% is about no effect. The method in brief:
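Tetracycline-induced HEK293 T-REx cells force-coupled to calcium signalling were incubated overnight at 30 C and dye-loaded at room temperature. Calcium flux over 180 s after compound addition flagged agonists; a further 180 s read after EC20 dopamine flagged potentiators.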

The target is the same in test [4]. Kind of test: HTS Assay for Allosteric Agonists of the Human D1 Dopamine Receptor: Primary Screen for Antagonists (AID 488983).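 Further: calcium flux response to an EC80 dopamine challenge measured with no-wash dye; on the % scale 0 is the no-effect control and ±100 the full control effect; nearly all actives have a fitted effect of over 65% in size.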 The method in brief: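 Screening of inducible HEK293 T-REx D1 cells: compound first, EC80 dopamine 180 s later, each phase read kinetically for calcium over 180 s.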
Test [5] has as its target ATPase family AAA domain-containing protein 5 (Homo sapiens) (UniProt Q96QE3). Kind of test: Validation screen for small molecules that inhibit ELG1-dependent DNA repair in human embryonic kidney (HEK293T) cells expressing luciferase-tagged ELG1 (AID 493107).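 Further: cells co-treated with the DNA-damaging agent 5-fluorouridine alongside compound; series mostly up to about 46 µM; on the % scale 0 is the no-effect control and ±100 the full control effect; inhibitors lower the ELG1-luciferase luminescence signal; nearly all actives have a fitted effect of over 70% in size.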 The method in brief: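 Quantitative HTS in HEK293T cells carrying luciferase-tagged ELG1, stimulated with 5-fluorouridine alongside compound for 16 hr. Loss of luciferase signal marks inhibition of ELG1 response.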

Test [6] addresses Thyrotropin-releasing hormone receptor (Homo sapiens) (UniProt P34981). In words: qHTS for Small Molecule Agonists and Allosteric Enhancers of Human TRH Receptor: Validation Screen for Agonists (AID 493127;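 active means calcium activation more than 3 SD above the typical response in the agonist read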;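 further: intracellular calcium rise by fluo-8 fluorescence before TRH EC20 addition; 0% is about no effect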). The note with it: TRH receptor agonist cell assay; at 2 µM; stronger effect = higher value. The method in brief: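 Gq-coupled calcium mobilization in TRHR cells after compound addition, monitored kinetically with fluo-8 dye on an FDSS reader.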

Test [7] in a line: Nrf2 qHTS screen for inhibitors: Validation (AID 493153; active means well fitted inhibition curve with a large enough effect in the main read-out, with a control signal flat, not every such curve was filed as active). The settings on record: Potency: luciferase luminescence; viability change: measured here: cytotoxicity max response. The method, boiled down:
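Dose-response validation uses reporter A549 cells with firefly luciferase under an antioxidant response element. Compounds stay on cells 18-24 h at 37°C, and luminescence indicates Nrf2-driven transcription.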

A short description of test [8]: qHTS for Inhibitors of Cell Surface uPA Generation: Validation Assay (AID 493164).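 Further: RAW 264.7 macrophage cells exposed to compound for 18 h; 0% is about no effect.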 The method in brief:
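RAW 264.7, 4000 cells/well, o/n plating; cpd 7-pt 1:5 dilution 2.45 nM–38.3 uM final; 18 h, 37 C/5% CO2; ATP-Lite, 5 s luminescence exposure.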

Test [9] addresses Galactokinase (Homo sapiens) (UniProt P51570). In words: qHTS Validation Assay for Inhibitors of Human Galactokinase (GALK) (AID 493189). Further: 0% is about no effect. The method, boiled down:
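5 nM GALK / 100 uM galactose / 35 uM ATP, 20 mM HEPES pH8.0, 5 mM MgCl2, 60 mM NaCl, 1 mM DTT, 0.01% BSA (final). RT 1 h; Kinase-Glo Plus luminescence.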

The nature of test [10]: Validation screen for small molecules that induce DNA re-replication in SW480 colon adenocarcinoma cells (AID 504364). Further: potency means the concentration at half of the fitted maximal effect. The method, boiled down: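 Cells are treated 48 hr with test compound, stained 40 min with Hoechst at 37 C, and scanned for nuclear fluorescence; compounds inducing re-replication increase nuclei with elevated intensity.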
For test [11], the target named is Peptidyl-prolyl cis-trans isomerase NIMA-interacting 1 (Homo sapiens) (UniProt Q13526). Kind of test: qHTS Validation Assay to Find Inhibitors of Pin1 (AID 504536; active means well fitted inhibition curve with a large enough effect in the polarisation, with a control signal flat, not every such curve was filed as active; the % refers to the polarisation;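 further: 0% = full Pin1 enzyme wells and -100% = no-enzyme wells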). The method, boiled down: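 Fluorescence polarization competition: compounds (titration) displace HiFluor-488-labeled Pin1-1b peptide from Pin1 (0.3 uM final) in pH 7.5 HEPES buffer with DTT, 10 min at room temperature; %Activity normalized to no-enzyme wells, curves fitted.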
Chain of Peptidyl-prolyl cis-trans isomerase NIMA-interacting 1 (Homo sapiens) (Q13526 whole entry, looked up): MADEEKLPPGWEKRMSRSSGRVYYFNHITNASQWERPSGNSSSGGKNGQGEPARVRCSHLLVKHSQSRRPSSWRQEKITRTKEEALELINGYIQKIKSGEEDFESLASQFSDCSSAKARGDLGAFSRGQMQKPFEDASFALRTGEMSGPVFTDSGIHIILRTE

The target of test [12] is Phosphoglycerate kinase, glycosomal (Trypanosoma brucei brucei) (UniProt P07378). In words: qHTS Validation Assay to Find Inhibitors of Phosphoglycerate Kinase (AID 504547). Further: potency means the concentration at half of the fitted maximal effect. The method, boiled down: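 Substrate/PGK mix plus compound; reaction started with GAPDH (100nM final) to form 1,3-BPG; 60 min RT; Kinase-Glo Plus 10 min; luminescence. TEA 100mM pH 7.6, MgCl2 5mM, Tween-20 0.01%.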
Chain of Phosphoglycerate kinase, glycosomal (Trypanosoma brucei brucei) (P07378 whole entry, looked up): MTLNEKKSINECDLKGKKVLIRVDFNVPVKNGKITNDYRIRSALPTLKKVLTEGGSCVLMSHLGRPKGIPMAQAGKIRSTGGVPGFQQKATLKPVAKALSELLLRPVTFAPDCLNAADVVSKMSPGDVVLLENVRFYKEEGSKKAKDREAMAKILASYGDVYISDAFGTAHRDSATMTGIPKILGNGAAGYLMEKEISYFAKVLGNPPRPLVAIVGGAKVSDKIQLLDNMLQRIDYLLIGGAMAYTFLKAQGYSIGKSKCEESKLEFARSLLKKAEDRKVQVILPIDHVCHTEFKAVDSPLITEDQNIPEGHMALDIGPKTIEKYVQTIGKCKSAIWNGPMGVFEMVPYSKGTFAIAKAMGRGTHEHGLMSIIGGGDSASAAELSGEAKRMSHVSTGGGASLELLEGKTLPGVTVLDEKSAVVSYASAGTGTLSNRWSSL

Test [13] has as its target phosphoglycerate mutase (Leishmania major) (UniProt Q4Q090). Kind of test: qHTS Validation Assay to Find Inhibitors of Phosphoglycerate Mutase (AID 504548).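 Further: end-point luminescence from Kinase-GloPlus after the PGAM reaction; series mostly up to about 58 µM; on the % scale 0 is the no-effect control and ±100 the full control effect.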 The settings on record: Potency: inhibition qHTS. The method, boiled down:
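L. major PGAM (1.25nM final) was added to substrate buffer and pinned compound, incubated 45 minutes at room temperature, then Kinase-GloPlus added; luminescence read after 10 minutes. Buffer: 100 mM TEA pH 7.6, 5 mM MgCl2, 0.01% Tween-20.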

The nature of test [14]: qHTS for Inhibitors of ATXN expression: Validation (AID 588378). Further: series mostly up to about 57 µM; on the % scale 0 is the no-effect control and ±100 the full control effect; nearly all actives have a fitted effect of over 75% in size. The method, boiled down: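 Compounds were pinned onto attached HEK293 cells carrying an ATXN2-firefly luciferase construct and incubated 24 hrs at 37 degrees C. Each well then received a fluorescent viability reagent followed by luciferase substrate for end-point luminescence.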
Test [15] is described as follows: Validation screen for small molecules that induce genotoxicity in human embryonic kidney (HEK293T) cells expressing luciferase-tagged ELG1 (AID 493106). Further: 0% is about no effect. The method in brief:
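Reporter-gene quantitative HTS in HEK293T cells carrying luciferase-tagged ELG1, whose level climbs under genotoxic stress. Compound exposure lasts 16 hr at 37 °C before luciferase detection.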

Test [16] has as its target Ubiquitin carboxyl-terminal hydrolase 1 (Homo sapiens) (UniProt O94782). Kind of test: Inhibitors of USP1/UAF1: Pilot qHTS (AID 504865). Further: nearly all actives have a fitted effect of over 35% in size. Further: potency means the concentration at half of the fitted maximal effect. The method in brief: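 In 50mM HEPES pH 7.8 containing 0.5mM EDTA, 1mM TCEP, 0.1 mg/ml BSA and 0.01% Tween-20, 1nM USP1/UAF1 is exposed to compound for 15 min, then Ub-Rho (150nM final) is added and fluorescence is read over time.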

Test [17] is described as follows: qHTS for Inhibitors of ATXN expression: Validation of Cytotoxic Assay (AID 588349).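 Further: cells exposed to compound for 72 hr; on the % scale 0 is the no-effect control and ±100 the full control effect.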 The method in brief:
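HEK293, compound dose series, 72 hr / 37 degrees C; viability via CellTiter Glo (intracellular ATP).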

Test [18] concerns the target DNA dC->dU-editing enzyme APOBEC-3G (Homo sapiens) (UniProt Q9HC16). Kind of test: qHTS for inhibitors of Vif-A3G interactions: Validation (AID 588379). Further: 0% is about no effect. The method, boiled down: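 HeLa cells stably expressing Vif and A3G-eYFP, 700 cells/well, incubated overnight at 37 deg C, then exposed to compound overnight at 37 deg C. Inhibition of Vif-mediated degradation read as increased yellow fluorescence (Ex 488/Em 500-530) by laser-scanning cytometry.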

The target of test [19] is ATP-dependent 6-phosphofructokinase (Trypanosoma brucei brucei) (UniProt O15648). In words: qHTS Assay to Find Inhibitors of T. brucei phosphofructokinase: hit validation (AID 492961).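 Further: luminescence reports ADP formed as PFK phosphorylates fructose-6-phosphate with ATP; series mostly up to about 51 µM; on the % scale 0 is the no-effect control and ±100 the full control effect.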 The method in brief:
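Reaction: 0.1 M triethanolamine pH 8.0, 5 mM MgCl2, F6P 0.5 mM, ATP 0.1 mM, PFK 1.25 nM, 45 min RT. Read-out: ADP-Glo luminescence. Analysis: concentration-response fits, classed by r2 and efficacy.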

The structures appear in SMILES notation. Several values for one entry are separate records, joined by “and”; a condition that tells them apart may be missing. Equal entries are not always repeated. Records with an inconclusive call do not appear. Activity calls are given as the source filed them. Unless noted, the call rests on the fitted dose curve; in most records, active means well fitted curve in the direction sought with a large enough effect; inconclusive means small, poorly fitted or top-dose-only effect, or another doubt; inactive means no such curve, though single readings can be large; an effect the other way counts as inactive or inconclusive.

Chain of Galactokinase (Homo sapiens) (P51570 whole entry, looked up): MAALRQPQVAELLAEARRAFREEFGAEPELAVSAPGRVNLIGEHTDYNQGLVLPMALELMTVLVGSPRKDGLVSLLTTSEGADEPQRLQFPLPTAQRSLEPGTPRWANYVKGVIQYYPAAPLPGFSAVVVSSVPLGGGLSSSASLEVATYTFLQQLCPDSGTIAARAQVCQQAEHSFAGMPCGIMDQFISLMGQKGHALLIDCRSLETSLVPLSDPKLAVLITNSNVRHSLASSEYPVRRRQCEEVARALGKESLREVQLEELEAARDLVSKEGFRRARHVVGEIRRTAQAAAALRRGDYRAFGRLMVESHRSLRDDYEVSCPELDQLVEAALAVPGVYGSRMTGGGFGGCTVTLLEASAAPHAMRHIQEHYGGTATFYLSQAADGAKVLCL
Chain of Thyrotropin receptor (Homo sapiens) (P16473 whole entry, looked up): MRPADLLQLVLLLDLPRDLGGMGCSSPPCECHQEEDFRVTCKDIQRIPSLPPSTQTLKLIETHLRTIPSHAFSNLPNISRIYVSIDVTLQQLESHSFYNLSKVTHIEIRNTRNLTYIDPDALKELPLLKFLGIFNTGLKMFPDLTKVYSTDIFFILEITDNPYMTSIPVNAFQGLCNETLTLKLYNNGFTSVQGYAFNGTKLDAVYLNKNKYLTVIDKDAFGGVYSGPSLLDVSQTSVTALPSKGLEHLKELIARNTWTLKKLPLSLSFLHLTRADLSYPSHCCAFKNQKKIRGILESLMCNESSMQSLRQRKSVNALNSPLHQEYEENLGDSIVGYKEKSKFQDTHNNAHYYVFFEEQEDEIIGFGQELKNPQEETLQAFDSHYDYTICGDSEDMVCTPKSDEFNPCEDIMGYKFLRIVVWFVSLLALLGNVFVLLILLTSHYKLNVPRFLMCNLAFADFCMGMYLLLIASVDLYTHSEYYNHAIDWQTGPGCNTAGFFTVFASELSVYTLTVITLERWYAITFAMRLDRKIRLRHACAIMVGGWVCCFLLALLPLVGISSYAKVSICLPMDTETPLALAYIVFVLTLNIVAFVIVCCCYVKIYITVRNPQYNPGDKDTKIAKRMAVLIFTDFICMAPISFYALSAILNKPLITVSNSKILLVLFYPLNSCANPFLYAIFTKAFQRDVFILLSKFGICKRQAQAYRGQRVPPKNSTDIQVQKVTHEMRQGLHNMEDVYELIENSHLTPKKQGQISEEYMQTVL
Chain of Ubiquitin carboxyl-terminal hydrolase 1 (Homo sapiens) (O94782 whole entry, looked up): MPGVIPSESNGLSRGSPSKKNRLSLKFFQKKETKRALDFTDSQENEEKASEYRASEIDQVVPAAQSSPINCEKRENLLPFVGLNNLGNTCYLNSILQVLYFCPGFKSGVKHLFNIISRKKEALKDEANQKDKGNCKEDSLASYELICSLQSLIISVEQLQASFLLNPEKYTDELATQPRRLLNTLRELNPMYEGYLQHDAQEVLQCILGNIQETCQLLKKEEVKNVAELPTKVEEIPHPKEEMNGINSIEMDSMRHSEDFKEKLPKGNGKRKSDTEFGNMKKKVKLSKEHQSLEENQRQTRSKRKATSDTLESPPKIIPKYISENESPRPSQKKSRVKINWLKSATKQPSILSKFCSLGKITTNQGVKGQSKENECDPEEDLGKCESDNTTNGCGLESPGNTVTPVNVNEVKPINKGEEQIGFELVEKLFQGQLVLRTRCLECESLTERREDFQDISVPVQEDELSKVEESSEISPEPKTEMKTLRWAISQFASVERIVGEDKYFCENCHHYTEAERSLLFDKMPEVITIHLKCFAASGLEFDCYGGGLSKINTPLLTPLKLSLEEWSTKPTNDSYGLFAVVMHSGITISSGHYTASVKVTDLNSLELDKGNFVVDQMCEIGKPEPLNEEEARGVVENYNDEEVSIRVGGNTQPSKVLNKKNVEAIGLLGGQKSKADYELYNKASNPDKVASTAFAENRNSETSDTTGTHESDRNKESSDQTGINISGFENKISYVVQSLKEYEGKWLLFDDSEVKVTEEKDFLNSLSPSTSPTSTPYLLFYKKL
Chain of DNA dC->dU-editing enzyme APOBEC-3G (Homo sapiens) (Q9HC16 whole entry, looked up): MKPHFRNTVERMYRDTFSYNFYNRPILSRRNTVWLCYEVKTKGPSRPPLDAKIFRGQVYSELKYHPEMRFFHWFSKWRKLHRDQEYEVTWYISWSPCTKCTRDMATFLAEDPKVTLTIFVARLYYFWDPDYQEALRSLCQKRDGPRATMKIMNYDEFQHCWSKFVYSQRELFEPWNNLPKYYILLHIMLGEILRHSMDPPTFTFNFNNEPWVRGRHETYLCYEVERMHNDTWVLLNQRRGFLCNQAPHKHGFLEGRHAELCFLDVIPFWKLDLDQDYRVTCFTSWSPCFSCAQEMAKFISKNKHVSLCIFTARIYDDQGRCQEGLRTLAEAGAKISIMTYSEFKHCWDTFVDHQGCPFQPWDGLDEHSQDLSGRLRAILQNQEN
Chain of Thyrotropin-releasing hormone receptor (Homo sapiens) (P34981 whole entry, looked up): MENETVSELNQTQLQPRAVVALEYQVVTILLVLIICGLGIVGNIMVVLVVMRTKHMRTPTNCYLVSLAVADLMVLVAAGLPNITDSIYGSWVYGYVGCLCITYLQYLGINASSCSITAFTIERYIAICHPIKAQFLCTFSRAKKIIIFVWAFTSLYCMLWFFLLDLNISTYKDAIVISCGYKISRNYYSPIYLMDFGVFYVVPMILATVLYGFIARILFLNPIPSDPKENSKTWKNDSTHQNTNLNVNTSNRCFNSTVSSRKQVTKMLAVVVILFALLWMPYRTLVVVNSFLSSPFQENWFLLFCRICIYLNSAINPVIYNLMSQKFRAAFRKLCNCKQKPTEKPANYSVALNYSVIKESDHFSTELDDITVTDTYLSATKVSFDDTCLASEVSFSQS
Chain of D(1A) dopamine receptor (Homo sapiens) (P21728 whole entry, looked up): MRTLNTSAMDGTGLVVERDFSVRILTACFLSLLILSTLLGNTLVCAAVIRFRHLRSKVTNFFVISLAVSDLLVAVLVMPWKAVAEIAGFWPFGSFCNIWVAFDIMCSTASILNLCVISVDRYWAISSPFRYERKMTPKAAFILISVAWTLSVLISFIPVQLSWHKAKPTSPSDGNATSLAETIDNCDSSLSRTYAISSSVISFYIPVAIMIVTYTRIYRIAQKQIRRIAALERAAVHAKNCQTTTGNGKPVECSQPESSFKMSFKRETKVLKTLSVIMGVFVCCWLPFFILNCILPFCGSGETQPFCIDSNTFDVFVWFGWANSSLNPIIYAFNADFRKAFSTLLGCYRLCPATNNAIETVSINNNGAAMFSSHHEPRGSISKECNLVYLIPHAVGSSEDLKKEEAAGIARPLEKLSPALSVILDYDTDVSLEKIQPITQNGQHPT

As for `Nc1nc(OCc2ccccc2)c2[nH]cnc2n1`, the result in test [1], in [2], in [5], in [8], in test [9] and in [11] was inactive. The Potency result in [3], in [4], in test [7], in test [10], in test [12] and in test [13] was “inactive” in each case. For the same compound, in test [14], the Potency result is “inactive”. Besides, in test [6], the activation was -2.94% (inactive). In addition, the viability change in [7] is 10.1%.

`OC(CN1CCN(c2cccc(Cl)c2)CC1)C(c1ccccc1)c1ccccc1` (configuration not stated): the outcome in test [1], in test [2], in [5], in test [8], in [9] and in test [11] was inactive. Also, the result in test [17] and in test [18] was inactive. Moreover, the Potency entry in test [3], in test [4], in test [15], in [7], in test [12] and in test [13] was “inactive” each time. Also, the Potency entry in test [16] and in test [14] was “inactive” each time. Moreover, the activation in test [6] was 2.44% (inactive). Also, the viability change in test [7] is 1.98%.

In the case of `O=C(NCC1CCCCN1)c1cc(OCC(F)(F)F)ccc1OCC(F)(F)F` (configuration not stated), the outcome in test [1], in [2] and in [9] was inactive. Besides, the activation in test [6] was -4.44% (inactive). The Potency entry in test [10] and in test [16] was “inactive” each time.

For `C[C@@H](N)C1CCC(C(=O)Nc2ccncc2)CC1` (some centres not stated), the result in test [1], in test [2], in test [8], in test [9], in test [11] and in [17] was inactive. For the same compound, the Potency result in test [3], in [4], in [15], in test [7], in [10] and in test [12] was “inactive” throughout. Also, the Potency result in test [13], in [16] and in test [14] was “inactive” throughout. In test [6], the activation was 1.06% (inactive). The viability change in test [7] was 2.27%.

Consider `O=c1c(O)c(-c2cc(O)c(O)c(O)c2)oc2cc(O)cc(O)c12`, for which the outcome in [1], in [2], in test [5], in test [8], in test [9] and in [18] was inactive. The Potency result in test [3], in [15], in test [7], in test [10] and in [13] was “inactive” in each case. For the same compound, the activation in [6] is 1.38% (inactive). Further, the viability change in test [7] is -7.68%. The Potency in test [12] was 3010 nM (active).

Consider `Cc1nc2n(c(=O)c1CCN1CCC(c3noc4cc(F)ccc34)CC1)CCCC2`, for which the outcome in test [1], in [2] and in [9] was inactive. Moreover, the activation in test [6] was 0.938% (inactive). Moreover, the Potency entry in test [10] and in test [16] was “inactive” in each case.

Regarding `CC(C)c1ccc2c(c1)c(SC(C)(C)C)c(CC(C)(C)C(=O)O)n2Cc1ccc(Cl)cc1`, the compound was classed as inactive in test [2], in test [5], in test [8], in test [9], in test [11] and in test [18]. The Potency result in test [3], in [4], in test [15], in [10], in [12] and in [13] was “inactive” throughout. For the same compound, the activation in test [6] is 1.38% (inactive). Moreover, the Potency in [16] is 25.1 µM (active) and 50.1 µM (active).

For the compound `CC(=O)O[C@H]1C(=O)[C@@]2(C)C([C@H](OC(=O)c3ccccc3)[C@]3(O)C[C@H](OC(=O)[C@H](O)[C@@H](NC(=O)c4ccccc4)c4ccccc4)C(C)=C1C3(C)C)[C@]1(OC(C)=O)CO[C@@H]1C[C@@H]2O` (some centres not stated), the outcome in test [1], in [2], in [8] and in test [9] was inactive. Also, the Potency entry in test [3], in test [4], in [15], in test [12] and in test [13] was “inactive” in each case. Moreover, the activation in [6] was 0.562% (inactive). Also, in test [10], the Potency was 9.2 nM (active).

`CNC[C@H](O)c1ccc(O)c(O)c1`: the result in test [1], in test [2], in test [19], in [5], in test [8] and in [9] was inactive. For the same compound, the call in test [11], in [17] and in test [18] was inactive. Besides, the Potency entry in test [3], in [15], in test [7], in [10], in test [13] and in test [14] was “inactive” each time. The activation in test [6] was 0.875% (inactive). The viability change in test [7] turned out to be 3.45%.

On to `O=c1ccc2ccc(O)c(O)c2o1`, for which the result in [1], in test [2], in [8], in test [9] and in [17] was inactive. For the same compound, the Potency entry in test [4], in [15], in test [7], in test [13] and in test [14] was “inactive” throughout. For the same compound, the activation in test [6] was -0.188% (inactive). In addition, the viability change in test [7] stood at 21%.

As for `NCCCCNCCCN`, the result in [1], in [2], in [8], in test [9], in [11] and in [17] was inactive. Besides, the call in [18] was inactive. Moreover, the Potency result in test [3], in test [4], in [15], in test [7], in [10] and in test [12] was “inactive” each time. Moreover, the Potency result in [13] and in test [14] was “inactive” in each case. The activation in test [6] is -0.0625% (inactive). In addition, the viability change in test [7] was determined as 3.72%.
